Compounds without any hit were thinned out: in the full panel of roughly 83,000, 20% have a hit.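 How to read the values: 0–100, growth inhibition (40 = 60% inhibited); 0, no net growth; -100 to 0, cell death (-40 = 40% of starting cells died; -100 = all dead).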 Active and inactive are the calls of the source. The calls were made as follows: active = growth percent below 10; inactive = the rest.

The assay has as its system HCT-15 colon. Briefly: NCI-60 one-dose screen, 48 h (100 = growth as untreated, 0 = no growth, -100 = all killed). The settings on record: 10 µM unless noted.
On to `c1ccc(Cn2cnc3ccc(-c4nc(-c5ccc6c(c5)ncn6C5CCCCC5)cn5ccnc45)cc32)cc1`, for which the growth was -9.03% (active).

On to `N/C(=N\C(N)=N\c1nc2ccccc2s1)c1cccc(Cl)c1`, for which the growth is 32.1% (inactive).

As to `O=C(Cc1ccccc1)NNc1nc(Cl)nc(N2CCN(C(c3ccccc3)c3ccccc3)CC2)n1`, the growth was 44.7% (inactive).

As for `CCN(CC)c1ccc(C(=O)c2ccccc2)cc1`, the growth is 105% (inactive).

`O=C(Nc1ncc(Cc2cc(Cl)ccc2Cl)s1)c1cccs1`: the growth was 23.5% (inactive).

In the case of `COc1cc(C2C3CC4CCCC[C@H]4N3[C@@]3(C(=O)Nc4cc(Cl)ccc43)C2C(=O)c2nc3ccccc3[nH]2)cc(OC)c1OC` (some centres not stated), the growth is 43.3% (inactive).

Consider `CC(=O)[C@@H]1CC[C@]2(C(N)=O)CC[C@]3(C)[C@H](CC[C@@H]4[C@@]5(C)CCCNC(C)(C)[C@@H]5CC[C@]43C)[C@@H]12`, for which the growth is 70.7% (inactive).

In the case of `Cc1cccc(C)c1N=c1oc2ccc(Cl)cc2nc1-c1ccccc1O`, the growth was 89.4% (inactive).

With `O=S(=O)(NCCCNc1nccc(-c2c(-c3cccc(O)c3)nc3occn23)n1)c1ccc(Cl)cc1`, the growth is 98.7% (inactive).

For `N#C/C(=C\c1ccc([N+](=O)[O-])s1)c1nc2cc(Br)ccc2s1`, the growth was -52.1% (active).

Regarding `Oc1ccc(C(c2ccc(O)cc2)c2ccc(Br)cn2)cc1`, the growth was 15.6% (inactive).

`Cc1nc2sccn2c1-c1cn2ccsc2n1`: the growth is 70.3% (inactive).

Take `CCOC(=O)/C(C#N)=C1/NNC(=Nc2cccnc2)S1`: the growth is 101% (inactive).

Consider `O=S(=O)(NCCCNc1nccc(-c2c(-c3cccc(F)c3)nc3sccn23)n1)c1cccc2ccccc12`, for which the growth was 18% (inactive).

As for `CCCNC(=O)Oc1ccc(/C(=C(\C)c2ccccc2)c2ccc(OCCCN(C)C)cc2)cc1`, the growth is 38.7% (inactive).

`O=C(CSc1nc2sc3c(c2c(=O)n1-c1ccc(Cl)cc1)CCCC3)Nc1nc(-c2cccc(Br)c2)cs1`: the growth was 87.8% (inactive).

Turning to `O=C1c2ccc3c4c(ccc(c24)C(=O)N1CCCNCc1ccccc1F)C(=O)N(CCCNCc1ccccc1F)C3=O`, the growth was -60.6% (active).

On to `CCN(CC)c1ccc(/C=N/NC(=O)CSc2nc3ccccc3c(=O)n2CCc2ccc(S(N)(=O)=O)cc2)c(O)c1`, for which the growth is 25.9% (inactive).

Consider `CCCCCN1C=C/C(=C\C(=O)N(C)c2ccc(Oc3ccccc3)cc2)c2ccccc21`, for which the growth was 98.4% (inactive).

On to `C/C=C(\C)C(=O)NC1=CC[C@@]2(C)C(=CCC3C2CC[C@@]2(C)C3CC[C@@H]2C(C)N(C)C)C1=O` (some centres not stated), for which the growth is -32.5% (active).

Consider `C[C@H]1[C@H](C)CC[C@]2(C(=O)NCC#CCN3CCN(C)CC3)CC[C@]3(C)C(=CC[C@@H]4[C@@]5(C)Cc6c([nH]c7ccccc67)C(C)(C)[C@@H]5CC[C@]43C)[C@H]12`, for which the growth was 47% (inactive).

In the case of `CCOC(=O)c1cc(C(=O)c2ccc(Br)cc2)n2ccc(/C=C/c3cc[n+](CC(=O)c4ccc(OC)cc4)cc3)cc12`, the growth is 70.7% (inactive).

In the case of `NC(=NCCCOc1ccc(F)cc1)Nc1ccc(I)cc1`, the growth was 75.3% (inactive).

In the case of `O=C(/C=C(/C=C/c1coc2ccccc12)OB(F)F)/C=C/c1coc2ccccc12`, the growth is 95.1% (inactive).

`COc1cc(NC(=O)CSc2nc3ccc(C)cc3c(=O)n2Cc2ccccc2)cc(OC)c1OC`: the growth is 84.4% (inactive).

Consider `Oc1ccc(C2c3ccccc3Oc3ccccc32)c2cccnc12`, for which the growth was 30.3% (inactive).

Turning to `Cc1ccc(C(=O)/C(=C\c2ccc([N+](=O)[O-])cc2)S(=O)Cc2ccc(F)cc2)cc1` (configuration not stated), the growth is 7.72% (active).

Turning to `COc1cc2oc(-c3cccc(C(=O)Nc4ccccc4)c3)cc(=O)c2c(O)c1OC`, the growth is 92.8% (inactive).

As to `COc1ccc(C(=O)/C=C/c2cc3ccccc3n3nnnc23)cc1`, the growth is 97.3% (inactive).

Turning to `Cc1nc2sccn2c1-c1nc2sccn2c1/C=C1/C(=O)Nc2ccccc21`, the growth is 29.4% (inactive).

As for `COc1cc2c(c(OC)c1OC)CCC(c1cccc(NC(=O)c3cccc(Br)c3)c1)O2` (configuration not stated), the growth is 87.7% (inactive).

In the case of `CCCCCN1C=C/C(=C\C(=O)N(C)c2ccccc2Br)c2ccccc21`, the growth was 102% (inactive).

As to `COc1ccc(C(=O)c2cc(OC)c(OC)c(OC)c2)cc1O`, the growth was 3.56% (active).

Consider `CC(C)(C)c1cc(C=O)cc(C(C)(C)C)c1O`, for which the growth was 102% (inactive).

For the compound `CCOC(=O)c1nc2c3ccccc3ccn2c1C(=O)OCC`, the growth is 99.7% (inactive).

For the compound `CC(C)=CCC[C@](C)(O)[C@H]1CC[C@]2(C)[C@@H]1CC[C@@H]1[C@@]3(C)C/C(=C/c4ccccc4)C(=O)C(C)(C)[C@@H]3CC[C@]12C`, the growth was 93.6% (inactive).

As for `C=C(C)[C@@H]1CC[C@]2(C(=O)N3CCN(C)CC3)CC[C@]3(C)[C@H](CC[C@@H]4[C@@]5(C)CC[C@H](O)C(C)(C)[C@@H]5CC[C@]43C)[C@@H]12`, the growth is -83.9% (active).

Values taken from PubChem BioAssay (NCI).
